The values that follow come from PubChem BioAssay.

Test [1] can be described thus: growth inhibition of DIPG glioma cells, dose response, cell-based, SU-DIPG-XVII, MIPE5.0, CellTiter-Glo, qHTS (AID 1347060; cut-off not given, nearly all actives have AC50 up to about 26 µM;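 for AC50: cells exposed to compound for 48 hours before viability readout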). Particulars: SU-DIPG-XVII viability, CellTiter-Glo ATP luminescence. (ATP-based viability assays read luminescence as a measure of living cells.)
A short description of test [2]: growth inhibition of DIPG glioma cells, dose response, cell-based, SU-DIPG-XIII, MIPE4.0, CellTiter-Glo, qHTS (AID 1347061; cut-off not given, nearly all actives have AC50 up to about 37 µM;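 note: cells exposed to compound for 48 hours before readout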). As to conditions: SU-DIPG-XIII viability, CellTiter-Glo ATP luminescence.
Test [3] in a line: growth inhibition of DIPG glioma cells, dose response, cell-based, JHH-DIPG-1, MIPE4.0, CellTiter-Glo, qHTS (AID 1347062; cut-off not given, nearly all actives have AC50 up to about 27 µM;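 for AC50: cells exposed to compound for two days before readout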). As to conditions: JHH-DIPG-1 viability, CellTiter-Glo ATP luminescence.
Test [4] is described as follows: growth inhibition of DIPG glioma cells, dose response, cell-based, SU-DIPG-IV, MIPE4.0, CellTiter-Glo, qHTS (AID 1347063; cut-off not given, nearly all actives have AC50 up to about 30 µM;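 note: compound exposure lasted 48 hours before the viability readout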). As to conditions: SU-DIPG-IV viability, CellTiter-Glo ATP luminescence.
The nature of test [5]: growth inhibition of DIPG glioma cells, dose response, cell-based, SU-DIPG-XIII, MIPE5.0, CellTiter-Glo, qHTS (AID 1347064; cut-off not given, nearly all actives have AC50 up to about 23 µM;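 for AC50: cells exposed to compound for 48 hours before the viability read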). As to conditions: SU-DIPG-XIII viability, CellTiter-Glo ATP luminescence.
The nature of test [6]: SU-DIPG-VI glioma cell viability, MIPE4.0 library, CellTiter-Glo luminescence, qHTS (AID 1347066; cut-off not given, nearly all actives have AC50 up to about 30 µM;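 note: cells exposed to compound for 48 hours before readout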). As to conditions: CellTiter-Glo ATP luminescence.
Test [7] can be described thus: JHH-DIPG-1 glioma cell viability, MIPE5.0 library, CellTiter-Glo luminescence, qHTS (AID 1347067; cut-off not given, nearly all actives have AC50 up to about 26 µM;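 note: cells exposed to compound for 48 hours before readout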). Particulars: JHH-DIPG-1 glioma viability, CellTiter-Glo ATP luminescence.
A short description of test [8]: SU-DIPG-XXV glioma cell viability, MIPE5.0 library, qHTS (AID 1347068; cut-off not given, nearly all actives have IC50 up to about 30 µM). For orientation: In qHTS, concentration-response curves come from the screen itself.
Test [9] in a line: sensitizers of A549 cells to miR-34 induction, primary screen, imaging, A549 dox-inducible miR-34, nuclei and caspase counts (AID 1347080;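 active = compounds whose cell count with miR-34 switched on is under 0.7 times the count with it off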). As to conditions: A549 miR-34 inducible, Hoechst nuclei count, 48 h.
A short description of test [10]: survival rescue of mitochondrial mutant cells in low glucose, primary screen, MELAS cybrids, Rieske KO mouse fibroblasts, CellTiter-Glo (AID 1508586;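 active = mean z-score across replicates of 1.96 or higher in either the MELAS or the Rieske mutant cell line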;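 note: z relative to plate mean and SD of compound and empty wells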).
A short description of test [11]: viability loss in pontine glioma line – cell-based, SU-DIPG-XXV, MIPE5.0, CellTiter-Glo, qHTS, dose response (AID 1347065; cut-off not given, nearly all actives have AC50 up to about 26 µM;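 note: cells exposed to compound for 48 hours before ATP readout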). As to conditions: CellTiter-Glo ATP luminescence.
The nature of test [12]: modifiers of HSF1 nuclear foci, imaging, Selleck Cancer Library (AID 1347162; in the data active = plate-normalised HSF1 focus index below about 0.46). Particulars: human cells, at 10 µM; SSMD: measured here: HSF1 foci SSMD mean; cell count: measured here: cell number; plate-normalised HSF1 focus index: stronger effect = lower value.
Test [13] is described as follows: ovarian cancer cell viability with rucaparib, profiling panel, oncology-focused library, rucaparib conditional (AID 1508598). As to conditions: patient-derived ovarian cancer cells, CellTiter-Glo viability, 144 h, stronger effect = lower value.
The mark [14] stands for this setting: stronger effect = lower value, cell number ratio, induced over uninduced.
[15] abbreviates: measured here: relative caspase fold change +Dox/-Dox.
Where [16] appears, read: measured here: total cells with miR-34 induction, stronger effect = lower value.
The mark [17] stands for this setting: measured here: total cells without miR-34 induction.
Where [18] appears, read: MELAS cybrid survival, CellTiter-Glo 48 h, stronger effect = higher value.
Setting [19] is: Rieske KO mouse fibroblast survival, CellTiter-Glo 72 h.

As a reminder, the AC50 is the concentration giving half of the maximal activity seen. One may read the viability as a read-out of living cells in per cent, often relative to untreated cells.

SMILES strings stand for the structures. Records with an inconclusive call do not appear. The source made the active and inactive calls.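 Rule for the calls, unless noted: active = normalized viability below 100% at a tested concentration; inactive = the rest.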

Consider `O=C(CCN1CCN(C(=O)OCc2cc(Cl)cc(Cl)c2)CC1)c1ccc2[nH]c(=O)oc2c1`, for which the AC50 is 20900 nM (active) in test [1], 23500 nM (active) in test [5] and 16600 nM (active) in test [7]. In addition, the compound was classed as inactive in [2], in [3], in [4], in [6] and in test [8].
Consider `CS(=O)(=O)c1ccc(-c2cnc(N)c(C(=O)Nc3ccccc3)n2)cc1`, for which the compound was called inactive in test [1], in test [2], in test [3], in [4], in [5] and in test [6]. Also, the result in [7] and in test [8] was inactive. The fold change is 1.01 (inactive) in test [9] (setting [14]) and 0.481 in test [9] (setting [15]). Further, the cell count amounted to 4300 in test [9] (setting [16]) and 4270 in test [9] (setting [17]). The z-score in [10] (setting [18]) is -0.286 (inactive); in [10] (setting [19]) it was 0.758.
`COc1c(C)cnc(Cn2cnc3c(Cl)nc(N)nc32)c1C`: the AC50 is 525 nM (active) in [1]; 1180 nM (active) in test [2]; 187 nM (active) in [3]; 332 nM (active) in [4]; 1050 nM (active) in test [5]; 742 nM (active) in test [11]. Moreover, the AC50 in test [7] is 1050 nM (active). The fold change in [9] (setting [14]) was 0.993 (inactive); in test [9] (setting [15]), 1.45. For the same compound, the cell count in test [9] (setting [16]) was 1950; in [9] (setting [17]), 1960; in [12], 7350. Moreover, the SSMD in test [12] was 4.45. In test [12], the plate-normalised HSF1 focus index is 1.16 (inactive). Further, the z-score in test [10] (setting [18]) is 2.83 (active); in test [10] (setting [19]), 0.0158. For the same compound, the viability is 115% (inactive) in test [13] (at 0.000305 µM, OCI-C5x cells, with rucaparib 10 µM, 100% = cells with rucaparib alone); 104% (inactive) in test [13] (at 0.000305 µM, OCI-C5x cells, without rucaparib); 111% (inactive) in test [13] (at 0.000305 µM, OCI-P5x cells, with rucaparib 20 µM, 100% = cells with rucaparib alone); 99.7% (active) in test [13] (at 0.000305 µM, OCI-P5x cells, without rucaparib); 122% (inactive) in [13] (at 0.00122 µM, OCI-C5x cells, with rucaparib 10 µM, 100% = cells with rucaparib alone); 111% (inactive) in test [13] (at 0.00122 µM, OCI-C5x cells, without rucaparib). In addition, the viability in test [13] (at 0.00122 µM, OCI-P5x cells, with rucaparib 20 µM, 100% = cells with rucaparib alone) is 116% (inactive); in test [13] (at 0.00122 µM, OCI-P5x cells, without rucaparib) it was 110% (inactive); in test [13] (at 0.00488 µM, OCI-C5x cells, with rucaparib 10 µM, 100% = cells with rucaparib alone) it was 123% (inactive); in test [13] (at 0.00488 µM, OCI-C5x cells, without rucaparib), 82.7% (active); in test [13] (at 0.00488 µM, OCI-P5x cells, with rucaparib 20 µM, 100% = cells with rucaparib alone), 122% (inactive); in [13] (at 0.00488 µM, OCI-P5x cells, without rucaparib) it was 118% (inactive). The viability is 125% (inactive) in [13] (at 0.0195 µM, OCI-C5x cells, with rucaparib 10 µM, 100% = cells with rucaparib alone); 111% (inactive) in [13] (at 0.0195 µM, OCI-C5x cells, without rucaparib); 128% (inactive) in test [13] (at 0.0195 µM, OCI-P5x cells, with rucaparib 20 µM, 100% = cells with rucaparib alone); 121% (inactive) in test [13] (at 0.0195 µM, OCI-P5x cells, without rucaparib); 133% (inactive) in test [13] (at 0.0781 µM, OCI-C5x cells, with rucaparib 10 µM, 100% = cells with rucaparib alone); 137% (inactive) in test [13] (at 0.0781 µM, OCI-C5x cells, without rucaparib). Moreover, the viability was 33.6% (active) in test [13] (at 0.0781 µM, OCI-P5x cells, with rucaparib 20 µM, 100% = cells with rucaparib alone); 68.7% (active) in test [13] (at 0.0781 µM, OCI-P5x cells, without rucaparib); 98.4% (active) in test [13] (at 0.313 µM, OCI-C5x cells, with rucaparib 10 µM, 100% = cells with rucaparib alone); 127% (inactive) in test [13] (at 0.313 µM, OCI-C5x cells, without rucaparib); 20.3% (active) in test [13] (at 0.313 µM, OCI-P5x cells, with rucaparib 20 µM, 100% = cells with rucaparib alone); 9.78% (active) in test [13] (at 0.313 µM, OCI-P5x cells, without rucaparib). Further, the viability in test [13] (at 1.25 µM, OCI-C5x cells, with rucaparib 10 µM, 100% = cells with rucaparib alone) was 12.2% (active); in test [13] (at 1.25 µM, OCI-C5x cells, without rucaparib), 15.4% (active); in test [13] (at 1.25 µM, OCI-P5x cells, with rucaparib 20 µM, 100% = cells with rucaparib alone), 9% (active); in test [13] (at 1.25 µM, OCI-P5x cells, without rucaparib), 7.18% (active); in test [13] (at 5 µM, OCI-C5x cells, with rucaparib 10 µM, 100% = cells with rucaparib alone), 11.2% (active); in test [13] (at 5 µM, OCI-C5x cells, without rucaparib), 10.3% (active). Also, the viability in [13] (at 5 µM, OCI-P5x cells, with rucaparib 20 µM, 100% = cells with rucaparib alone) was 9.01% (active); in test [13] (at 5 µM, OCI-P5x cells, without rucaparib), 6.09% (active).
Consider `N[C@@]1(C(=O)O)CS(=O)(=O)[C@H]2[C@H](C(=O)O)[C@H]21`, for which the outcome in test [1], in test [2], in test [3], in [4], in [5] and in [6] was inactive. For the same compound, the outcome in test [7] and in test [8] was inactive.
